# For some assays here: Results with a measured potency or affinity are listed apart.
# Legend:
# Parameters in all cases: scale not given: direction of the effect not stated beside the values
# [1] = biological target: Protein translocase subunit SecA (Escherichia coli (strain K12)) (UniProt P10408); test: Assay to Identify E. coli SecA ATPase Inhibitors; type: functional; conditions: 30 µM
# [2] = biological target: T1, Ubiquitin-activating enzyme e1, putative (Leishmania donovani (strain BPK282A1)) (UniProt E9BSI1); test: Leishmania donovani Ubiquitin Activating Enzyme (LdE1); type: functional; conditions: 30 µM
# T1 sequence (whole entry): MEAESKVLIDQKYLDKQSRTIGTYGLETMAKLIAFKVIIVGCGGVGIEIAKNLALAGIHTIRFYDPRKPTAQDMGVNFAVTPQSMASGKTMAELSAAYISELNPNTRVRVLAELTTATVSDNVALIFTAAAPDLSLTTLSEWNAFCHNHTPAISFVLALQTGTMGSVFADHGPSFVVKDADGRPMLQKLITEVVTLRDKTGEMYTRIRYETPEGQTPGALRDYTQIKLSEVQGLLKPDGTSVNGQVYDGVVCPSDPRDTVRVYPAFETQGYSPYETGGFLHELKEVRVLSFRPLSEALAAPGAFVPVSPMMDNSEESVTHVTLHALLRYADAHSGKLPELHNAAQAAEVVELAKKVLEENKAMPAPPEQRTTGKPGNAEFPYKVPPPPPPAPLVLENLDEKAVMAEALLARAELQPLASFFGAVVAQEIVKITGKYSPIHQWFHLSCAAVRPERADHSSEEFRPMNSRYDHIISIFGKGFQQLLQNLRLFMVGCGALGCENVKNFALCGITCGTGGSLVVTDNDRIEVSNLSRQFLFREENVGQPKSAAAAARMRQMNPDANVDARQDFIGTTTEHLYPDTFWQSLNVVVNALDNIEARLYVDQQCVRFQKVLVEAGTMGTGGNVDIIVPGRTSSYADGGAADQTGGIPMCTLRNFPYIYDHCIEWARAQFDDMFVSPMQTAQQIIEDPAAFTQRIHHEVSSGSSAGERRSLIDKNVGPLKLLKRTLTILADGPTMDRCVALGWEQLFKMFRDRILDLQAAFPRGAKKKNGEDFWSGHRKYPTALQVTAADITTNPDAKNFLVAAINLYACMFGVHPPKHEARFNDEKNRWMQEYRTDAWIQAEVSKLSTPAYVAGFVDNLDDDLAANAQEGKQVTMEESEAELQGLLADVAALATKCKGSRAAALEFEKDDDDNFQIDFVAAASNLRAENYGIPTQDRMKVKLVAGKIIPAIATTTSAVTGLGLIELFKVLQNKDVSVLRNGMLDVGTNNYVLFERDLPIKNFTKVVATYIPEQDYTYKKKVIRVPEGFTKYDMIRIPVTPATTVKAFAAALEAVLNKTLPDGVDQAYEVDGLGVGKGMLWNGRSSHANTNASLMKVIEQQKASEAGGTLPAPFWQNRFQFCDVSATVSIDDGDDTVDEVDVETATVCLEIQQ
# [3] = biological target: AMP-activated protein kinase, AMPK (Homo sapiens) (UniProt P54646+O43741+P54619+Q9UGJ0+Q9Y478+Q13131+Q9UGI9); test: AMP-dependent Kinase enzyme assay. An in vitro enzyme assay that detects ADP turnover that is directly proportional to AMPK activity. This uses naive AMPK that is activated during the assay with MK-8722; type: functional; conditions: 30 µM
# [4] = biological target: Sialic acid-binding Ig-like lectin 9 (Homo sapiens) (UniProt Q9Y336); test: Hs-Siglec9 ALPHAscreen SOP 20170721; conditions: 10 µM
# Sequence of Sialic acid-binding Ig-like lectin 9 (Homo sapiens) (Q9Y336 whole entry): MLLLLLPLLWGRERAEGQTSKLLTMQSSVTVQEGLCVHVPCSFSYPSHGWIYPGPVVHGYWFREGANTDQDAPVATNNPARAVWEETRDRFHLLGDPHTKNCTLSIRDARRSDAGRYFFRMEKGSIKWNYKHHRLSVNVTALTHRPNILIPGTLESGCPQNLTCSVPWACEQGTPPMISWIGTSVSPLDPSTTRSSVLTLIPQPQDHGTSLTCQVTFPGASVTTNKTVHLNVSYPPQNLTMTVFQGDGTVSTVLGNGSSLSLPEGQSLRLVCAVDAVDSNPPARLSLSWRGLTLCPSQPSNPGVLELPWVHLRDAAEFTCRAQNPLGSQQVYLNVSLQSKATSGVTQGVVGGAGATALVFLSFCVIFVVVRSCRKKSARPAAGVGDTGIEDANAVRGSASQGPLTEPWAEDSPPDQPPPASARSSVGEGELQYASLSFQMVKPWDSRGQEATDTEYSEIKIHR
# Trypanosoma cruzi = test: Trypanosoma cruzi phosphomannomutase and mannose-1-phosphate guanylyltransferase assay; type: functional; conditions: 10 µM
# [5] = biological target: T2, Arginase-2, mitochondrial (Homo sapiens) (UniProt P78540); test: in vitro enzyme assay to detect the production of urea directly proportional to the activity of Arginase II; type: functional; conditions: 33.3 µM; further: in the data most compounds retested in dose-response had high values
# T2 sequence (whole entry): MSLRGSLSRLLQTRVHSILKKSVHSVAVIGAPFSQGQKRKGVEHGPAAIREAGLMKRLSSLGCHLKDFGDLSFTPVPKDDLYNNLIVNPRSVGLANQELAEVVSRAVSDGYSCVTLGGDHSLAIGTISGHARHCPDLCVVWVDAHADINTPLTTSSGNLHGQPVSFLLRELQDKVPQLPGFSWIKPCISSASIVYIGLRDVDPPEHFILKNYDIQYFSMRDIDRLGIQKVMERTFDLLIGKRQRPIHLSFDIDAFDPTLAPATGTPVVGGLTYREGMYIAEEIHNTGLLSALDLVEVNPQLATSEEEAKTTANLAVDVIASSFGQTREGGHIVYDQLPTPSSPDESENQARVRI
# [6] = biological target: T3, Proteasome subunit beta (Trypanosoma cruzi) (UniProt O96673); test: Trypanosoma cruzi proteasome chymotrypsin-like activity (TcProtChymo) assay.; further: in the data most compounds retested in dose-response had high values; type: functional; conditions: 9.37 µM
# T3 sequence (whole entry): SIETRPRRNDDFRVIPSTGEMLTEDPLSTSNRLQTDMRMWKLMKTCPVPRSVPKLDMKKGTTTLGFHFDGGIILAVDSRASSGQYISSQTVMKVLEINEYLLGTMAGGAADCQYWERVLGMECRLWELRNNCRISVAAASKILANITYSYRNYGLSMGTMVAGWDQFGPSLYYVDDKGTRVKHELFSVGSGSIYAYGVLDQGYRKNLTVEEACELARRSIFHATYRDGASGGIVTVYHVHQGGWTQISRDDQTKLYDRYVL
# Homo sapiens = species on record: Homo sapiens; test: To identify inhibition of the IFN signalling (Jak-Stat) pathway via expression of an eGFP reporter gene under the control of an IFN-stimulated response element (ISRE) containing MxA promoter.; type: functional; conditions: 30 µM
# [7] = biological target: T4, Tyrosyl-tRNA synthetase, putative (Trypanosoma cruzi (strain CL Brener)) (UniProt Q4DSP6); test: Trypanosoma cruzi tyrosyl tRNA synthetase (TcYRS) _High Tyrosine SOP; type: functional; conditions: 30 µM; further: in the data most compounds retested in dose-response had high values
# T4 sequence (whole entry): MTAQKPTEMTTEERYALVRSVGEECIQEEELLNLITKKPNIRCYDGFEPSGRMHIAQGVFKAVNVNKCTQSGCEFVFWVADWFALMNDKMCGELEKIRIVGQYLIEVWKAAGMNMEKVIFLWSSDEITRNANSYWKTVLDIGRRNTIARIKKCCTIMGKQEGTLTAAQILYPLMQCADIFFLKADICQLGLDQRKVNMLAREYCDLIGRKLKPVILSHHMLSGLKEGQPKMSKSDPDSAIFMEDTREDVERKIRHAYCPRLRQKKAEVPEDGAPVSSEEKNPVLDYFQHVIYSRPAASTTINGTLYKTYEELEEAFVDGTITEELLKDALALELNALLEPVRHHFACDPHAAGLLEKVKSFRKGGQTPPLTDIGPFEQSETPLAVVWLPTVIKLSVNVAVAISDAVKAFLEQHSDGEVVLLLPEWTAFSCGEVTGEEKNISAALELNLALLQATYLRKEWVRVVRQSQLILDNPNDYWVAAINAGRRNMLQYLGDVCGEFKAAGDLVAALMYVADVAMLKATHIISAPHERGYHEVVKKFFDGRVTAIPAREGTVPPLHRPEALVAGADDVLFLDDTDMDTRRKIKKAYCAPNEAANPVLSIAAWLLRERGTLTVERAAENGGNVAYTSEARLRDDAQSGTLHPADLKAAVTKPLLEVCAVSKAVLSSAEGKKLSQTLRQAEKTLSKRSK
# [8] = biological target: T4, Tyrosyl-tRNA synthetase, putative (Trypanosoma cruzi (strain CL Brener)); test: Trypanosoma cruzi tyrosyl tRNA synthetase (TcYRS) SOP; type: functional; conditions: 30 µM
# [9] = biological target: Chromo domain-containing protein 1 (Saccharomyces cerevisiae (strain ATCC 204508 / S288c) (Baker's yeast)) (UniProt P32657); test: ScCHD-1 Enzyme Inhibition Assay; type: functional; conditions: 30 µM; further: in the data most compounds retested in dose-response had high values
# Sequence of Chromo domain-containing protein 1 (Saccharomyces cerevisiae (strain ATCC 204508 / S288c) (Baker's yeast)) (P32657 whole entry, the tested form may be a part): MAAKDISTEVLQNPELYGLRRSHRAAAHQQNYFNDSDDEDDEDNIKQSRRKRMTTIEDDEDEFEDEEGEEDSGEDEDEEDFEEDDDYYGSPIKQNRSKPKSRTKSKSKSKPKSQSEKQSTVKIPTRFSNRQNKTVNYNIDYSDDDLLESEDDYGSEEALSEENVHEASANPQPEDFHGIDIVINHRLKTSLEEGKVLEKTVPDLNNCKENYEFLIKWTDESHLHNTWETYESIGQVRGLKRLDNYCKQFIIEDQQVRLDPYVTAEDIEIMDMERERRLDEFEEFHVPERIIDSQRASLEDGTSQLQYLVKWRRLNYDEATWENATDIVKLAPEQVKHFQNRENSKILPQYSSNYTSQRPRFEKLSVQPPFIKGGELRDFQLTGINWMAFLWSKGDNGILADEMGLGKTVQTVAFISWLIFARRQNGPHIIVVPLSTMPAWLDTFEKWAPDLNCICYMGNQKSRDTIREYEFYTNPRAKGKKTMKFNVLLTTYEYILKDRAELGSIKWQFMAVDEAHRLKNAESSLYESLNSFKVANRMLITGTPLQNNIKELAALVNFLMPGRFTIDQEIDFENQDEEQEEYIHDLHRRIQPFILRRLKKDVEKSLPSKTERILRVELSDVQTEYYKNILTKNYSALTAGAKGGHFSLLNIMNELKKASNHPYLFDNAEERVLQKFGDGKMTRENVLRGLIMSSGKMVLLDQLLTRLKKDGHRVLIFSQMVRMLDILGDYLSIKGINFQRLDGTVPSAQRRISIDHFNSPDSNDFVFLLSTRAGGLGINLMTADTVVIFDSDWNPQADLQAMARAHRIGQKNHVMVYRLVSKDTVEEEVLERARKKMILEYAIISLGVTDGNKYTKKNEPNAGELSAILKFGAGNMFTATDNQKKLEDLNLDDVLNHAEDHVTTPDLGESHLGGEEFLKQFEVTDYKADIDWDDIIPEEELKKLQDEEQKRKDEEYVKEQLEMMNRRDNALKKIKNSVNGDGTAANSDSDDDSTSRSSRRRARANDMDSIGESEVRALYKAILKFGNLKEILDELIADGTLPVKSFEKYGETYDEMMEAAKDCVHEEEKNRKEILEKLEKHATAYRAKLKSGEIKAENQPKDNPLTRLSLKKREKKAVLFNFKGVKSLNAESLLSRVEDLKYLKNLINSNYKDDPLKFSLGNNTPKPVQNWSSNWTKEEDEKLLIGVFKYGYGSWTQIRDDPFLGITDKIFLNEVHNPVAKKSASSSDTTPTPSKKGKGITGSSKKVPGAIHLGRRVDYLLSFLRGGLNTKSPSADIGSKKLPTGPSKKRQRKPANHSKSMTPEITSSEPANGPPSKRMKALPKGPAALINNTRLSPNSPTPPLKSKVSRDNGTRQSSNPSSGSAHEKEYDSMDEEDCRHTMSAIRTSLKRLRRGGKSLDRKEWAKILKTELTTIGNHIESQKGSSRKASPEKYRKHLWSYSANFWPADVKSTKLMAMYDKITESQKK
# Sequence of Protein translocase subunit SecA (Escherichia coli (strain K12)) (P10408 whole entry): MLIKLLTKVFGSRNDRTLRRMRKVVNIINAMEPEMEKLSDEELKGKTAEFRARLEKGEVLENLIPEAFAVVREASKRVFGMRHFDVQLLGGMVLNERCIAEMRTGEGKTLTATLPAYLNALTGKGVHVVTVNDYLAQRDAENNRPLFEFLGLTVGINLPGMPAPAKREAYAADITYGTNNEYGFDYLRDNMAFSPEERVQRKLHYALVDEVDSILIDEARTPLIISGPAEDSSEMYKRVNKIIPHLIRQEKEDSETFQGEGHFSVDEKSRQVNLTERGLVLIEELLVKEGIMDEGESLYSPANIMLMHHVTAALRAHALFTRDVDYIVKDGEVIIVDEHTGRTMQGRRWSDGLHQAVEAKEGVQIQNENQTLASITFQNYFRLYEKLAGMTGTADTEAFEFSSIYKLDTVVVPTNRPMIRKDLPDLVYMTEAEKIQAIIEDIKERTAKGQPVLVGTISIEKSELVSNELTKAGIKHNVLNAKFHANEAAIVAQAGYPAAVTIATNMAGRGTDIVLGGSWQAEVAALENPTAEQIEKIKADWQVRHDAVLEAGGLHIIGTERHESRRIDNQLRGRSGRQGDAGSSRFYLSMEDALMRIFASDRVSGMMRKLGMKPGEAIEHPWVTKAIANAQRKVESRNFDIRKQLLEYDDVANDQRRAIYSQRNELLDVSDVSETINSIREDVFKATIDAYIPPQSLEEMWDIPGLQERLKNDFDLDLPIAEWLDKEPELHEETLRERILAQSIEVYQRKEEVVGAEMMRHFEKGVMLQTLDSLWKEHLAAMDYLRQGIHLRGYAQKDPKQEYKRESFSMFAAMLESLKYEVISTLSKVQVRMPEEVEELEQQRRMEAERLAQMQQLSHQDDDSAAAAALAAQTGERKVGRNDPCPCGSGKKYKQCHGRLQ
SMILES,Percent Effect [1],Percent Effect [2],Percent Effect [3],Percent Effect [4],Percent Effect (Trypanosoma cruzi),Percent Effect [5],Percent Effect [6],Percent Effect (Homo sapiens),Percent Effect [7],Percent Effect [8],Percent Effect [9]
Cc1cnn(CC2CCCN2C(=O)CCc2c(C)noc2Cl)c1 (stereo not given),-2.86%,-2.63%,5.68%,-4.15%,7.11%,4.73%,13.5%,-23.3%,5.32%,5.2%,1.72%
CC(NC(=O)Cc1cccs1)c1nnc2n1CCCCC2 (stereo not given),-5.37%,10.8%,0.496%,4.55%,1.95%,-1.66%,-7.54%,-0.0451%,3.96%,15.8%,1.56%
CN1CCCC1CNC(=O)CCCOCc1ccccc1 (stereo not given),-4.32%,2.63%,1.84%,9.93%,2.44%,2.3%,-4.01%,-1.82%,5.39%,7.32%,6%
CCCNC(=O)CNc1cc(C(=O)N2CCSCC2)ccc1C,-4.74%,5.48%,-4.24%,9.22%,8.73%,-4.39%,7.28%,2.79%,5.21%,11.1%,-9.2%
CC(C)Cc1noc(CN2CCC(NC(=O)c3cccs3)CC2)n1,-4.22%,15.6%,5.36%,8.56%,3.64%,-8.28%,19%,3.93%,6.45%,16.1%,-6.14%
c1cn(Cc2nnc(C3CCN(C4CCOCC4)CC3)n2C2CC2)cn1,-3.73%,2.67%,-3.77%,-0.983%,-3.21%,0%,26.7%,21.6%,2.73%,3.7%,-5.45%
CC(Cn1ccnc1)NC(=O)NCCc1ccc2c(c1)OCCO2 (stereo not given),-3.57%,18.2%,-10.2%,-0.77%,-10.1%,0.712%,15.7%,31.7%,4.85%,2.44%,-8.39%
O=C(CO)N1C[C@H]2CC[C@@H]1CN(C1Cc3ccccc3C1)C2,-5.84%,5.41%,-17.8%,-1.59%,-1.86%,1.74%,5.75%,3.96%,1.07%,8.64%,-4.67%
Cc1ccc(C)c(-n2ccc3nc(N4CCCC4)ncc3c2=O)c1,-0.118%,-6.67%,21.7%,3.47%,-2.16%,-6.16%,-2.96%,-1.59%,3.17%,-5.13%,-0.262%
Cc1ccc(C(=O)NC(C)CN2CCCC2=O)c(=O)[nH]1 (stereo not given),-6.8%,5.48%,-5.61%,0.134%,-2.94%,0.455%,12.8%,18.2%,1.07%,2.5%,-0.198%

# — ChEMBL document CHEMBL3988442, “University of Dundee, Small-Polar-MMV Screening Library” (2021)
